Activity calls are given as the source filed them. How the source made its calls: active means hit-call score of the fitted dose curve at least 0.9, where 1 is the maximum; inactive means score below 0.9.

Holding throughout (conditions): mRNA level, 48 h; actives raise or lower the signal
Read-out in test [1]: Tumor necrosis factor receptor superfamily member 6 (Homo sapiens) (UniProt P25445)
Kind of test: LTEA_HepaRG_FAS: Life Technologies and Expression Analysis (LTEA) Assay for Fas cell surface death receptor (FAS) using HepaRG (AID 2283447). In short, it runs like this:
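FAS transcript level was measured by TaqMan qRT-PCR against three housekeeping genes after 48 h chemical exposure. Cells were HepaRG, 0.5% DMSO vehicle, with a top concentration of 100 uM and half-log dilutions over eight points, in duplicate.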

Read-out in test [2]: Fatty acid synthase (Homo sapiens) (UniProt P49327)
The experiment in a line: LTEA_HepaRG_FASN: Life Technologies and Expression Analysis (LTEA) Assay for Fatty Acid Synthase (FASN) using HepaRG (AID 2283448). The gist of the method:
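Cells were plated, cultured 48 h, switched to serum-free induction medium, then dosed in duplicate (max 100 uM, half-log dilutions, 0.5% DMSO) for 48 h. RNA was then isolated and FASN quantified by qRT-PCR.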

Read-out in test [3]: Cyclin D2 (CCND2), CCND2 (gene 894)
Kind of test: LTEA_HepaRG_CCND2: Life Technologies and Expression Analysis (LTEA) Assay for Cyclin D2 (CCND2) using HepaRG (AID 2283449). The gist of the method: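 CCND2 transcript levels, quantified by qRT-PCR and normalised to three housekeeping genes, were fitted bidirectionally against 0.5% DMSO. HepaRG cultures were dosed 48 h in duplicate with an 8-point half-log series up to 100 uM.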

Read-out in test [4]: Cyclin Dependent Kinase Inhibitor 1A (CDKN1A), CDKN1A (gene 1026)
The experiment in a line: LTEA_HepaRG_CDKN1A: Life Technologies and Expression Analysis (LTEA) Assay for Cyclin Dependent Kinase Inhibitor 1A (CDKN1A) using HepaRG (AID 2283450). The gist of the method: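 Read-out is CDKN1A mRNA by TaqMan qRT-PCR, normalized to three housekeeping genes and fitted in both directions against the DMSO baseline. Human HepaRG cells were treated 48 h with test chemicals up to 100 uM in half-log steps, 0.5% DMSO.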

Read-out in test [5]: Cyclin D1 (CCND1), CCND1 (gene 595)
Kind of test: LTEA_HepaRG_CCND1: Life Technologies and Expression Analysis (LTEA) Assay for Cyclin D1 (CCND1) using HepaRG (AID 2283451). The gist of the method:
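HepaRG plated 48 h, medium switched to serum-free induction medium, chemicals added in duplicate (top 100 uM, half-log steps, 0.5% DMSO) for 48 h, cells lysed, RNA measured by TaqMan qRT-PCR.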

Read-out in test [6]: catalase (CAT), CAT (gene 847)
Kind of test: LTEA_HepaRG_CAT: Life Technologies and Expression Analysis (LTEA) Assay for catalase (CAT) using HepaRG (AID 2283452). In short, it runs like this: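 Expression of CAT was quantified by TaqMan qRT-PCR with ACTB/GAPDH/POLR2A normalization after 48 h chemical exposure of HepaRG. Eight-point half-log series, top 100 uM, in 0.5% DMSO; gain or loss fitted against vehicle.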

Read-out in test [7]: flavin-containing dimethylaniline monooxygenases 3 (FMO3), FMO3 (gene 2328)
Kind of test: LTEA_HepaRG_FMO3: Life Technologies and Expression Analysis (LTEA) Assay for flavin-containing dimethylaniline monooxygenases 3 (FMO3) using HepaRG (AID 2283453). In short, it runs like this: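 FMO3 transcript quantified by TaqMan qRT-PCR against three housekeeping genes after 48 h chemical exposure of HepaRG cells. Eight-point half-log series, top 100 uM, 0.5% DMSO vehicle; phenobarbital 1mM induction control; up- or down-regulation fitted.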

Read-out in test [8]: Cytochrome P450 (CYP1A1), CYP1A1 (gene 1543)
The experiment in a line: LTEA_HepaRG_CYP1A1: Life Technologies and Expression Analysis (LTEA) Assay for Cytochrome P450 (CYP1A1) using HepaRG (AID 2283454). The gist of the method:
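HepaRG, 48 h post-plating switched to serum-free induction medium; 8-pt conc-response (top 100 uM, half-log, 0.5% DMSO), duplicates, 48 h. Lysis in RLT, TaqMan qRT-PCR for CYP1A1; gain or loss vs DMSO.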

Read-out in test [9]: CFLAR gene, CFLAR (gene 8837)
Kind of test: LTEA_HepaRG_CFLAR: Life Technologies and Expression Analysis (LTEA) Assay for CFLAR gene using HepaRG (AID 2283455). The gist of the method:
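Transcript level by qRT-PCR (normalized to ACTB, GAPDH and POLR2A) after 48 h chemical exposure of HepaRG cells, top concentration 100 uM with half-log steps, 0.5% DMSO vehicle, duplicates; fitted bidirectionally against DMSO baseline.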

Read-out in test [10]: Forkhead box O1 (FOXO1), FOXO1 (gene 2308)
The experiment in a line: LTEA_HepaRG_FOXO1: Life Technologies and Expression Analysis (LTEA) Assay for Forkhead box O1 (FOXO1) using HepaRG (AID 2283456). In short, it runs like this:
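FOXO1 transcript quantified by qRT-PCR after 48 h chemical exposure (top 100 uM, half-log steps, 0.5% DMSO) of HepaRG cells, housekeeping-normalized (ACTB/GAPDH/POLR2A). Changes fitted in both directions relative to vehicle.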

Read-out in test [11]: growth arrest and DNA damage 45 (GADD45A), GADD45A (gene 1647)
The experiment in a line: LTEA_HepaRG_GADD45A: Life Technologies and Expression Analysis (LTEA) Assay for growth arrest and DNA damage 45 (GADD45A) using HepaRG (AID 2283458). In short, it runs like this:
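Transcript induction or loss, quantified by TaqMan qRT-PCR against three housekeeping genes, is the read-out. HepaRG cells received chemicals for 48 h across eight half-log concentrations from 100 uM in 0.5% DMSO; gain and loss fitted relative to DMSO.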

Read-out in test [12]: Forkhead box O3 (FOXO3), FOXO3 (gene 2309)
Kind of test: LTEA_HepaRG_FOXO3: Life Technologies and Expression Analysis (LTEA) Assay for Forkhead box O3 (FOXO3) using HepaRG (AID 2283459). In short, it runs like this:
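FOXO3 transcript measured by qRT-PCR (normalized to ACTB, GAPDH, POLR2A) after 48 h exposure of HepaRG cells in serum-free induction medium. Duplicates, eight half-log concentrations up to 100 uM, 0.5% DMSO; gain or loss fitted against DMSO.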

Read-out in test [13]: ABC Transporter (ABCB1), ABCB1 (gene 5243)
The experiment in a line: LTEA_HepaRG_ABCB1: Life Technologies and Expression Analysis (LTEA) Assay for ABC Transporter (ABCB1) using HepaRG (AID 2283460). The gist of the method:
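ABCB1 transcript level measured by TaqMan qRT-PCR against three housekeeping genes after 48 h chemical exposure of differentiated HepaRG cells. Top concentration 100 uM, half-log steps, eight points, 0.5% DMSO vehicle; bidirectional fit relative to DMSO.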

Read-out in test [14]: growth arrest and DNA damage 45 (GADD45B), GADD45B (gene 4616)
The experiment in a line: LTEA_HepaRG_GADD45B: Life Technologies and Expression Analysis (LTEA) Assay for growth arrest and DNA damage 45 (GADD45B) using HepaRG (AID 2283461). The gist of the method: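 HepaRG, ~100,000 cells/well, 48 h plating; serum-free induction medium; cpd 100 uM top, half-log x8, 0.5% DMSO, duplicate, 48 h; lysis in RLT, RNA isolation, qRT-PCR; norm ACTB/GAPDH/POLR2A; bidirectional fit vs DMSO.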

Read-out in test [15]: ABC Transporter (ABCC3), ABCC3 (gene 8714)
The experiment in a line: LTEA_HepaRG_ABCC3: Life Technologies and Expression Analysis (LTEA) Assay for ABC Transporter (ABCC3) using HepaRG (AID 2283462). The gist of the method:
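Human HepaRG, 48 h dosing, 8-pt half-log series from 100 uM, 0.5% DMSO vehicle, duplicates. ABCC3 mRNA by TaqMan qRT-PCR, housekeeping-normalized; bidirectional curve fit vs DMSO.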

Read-out in test [16]: ABC Transporter (ABCB11), ABCB11 (gene 8647)
The experiment in a line: LTEA_HepaRG_ABCB11: Life Technologies and Expression Analysis (LTEA) Assay for ABC Transporter (ABCB11) using HepaRG (AID 2283463). In short, it runs like this: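 ABCB11 transcript levels quantified by TaqMan qRT-PCR against three housekeeping genes after 48 h chemical exposure of HepaRG cultures. Concentrations up to 100 uM in half-log steps, 0.5% DMSO vehicle; both induction and suppression scored.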

Read-out in test [17]: Broad substrate specificity ATP-binding cassette transporter ABCG2 (Homo sapiens) (UniProt Q9UNQ0)
The experiment in a line: LTEA_HepaRG_ABCG2: Life Technologies and Expression Analysis (LTEA) Assay for ABC Transporter (ABCG2) using HepaRG (AID 2283465). In short, it runs like this: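 ABCG2 transcript was quantified by TaqMan qRT-PCR against three housekeeping genes in HepaRG cells. Cells were treated in duplicate for 48 h across an 8-point half-log series up to 100 uM, with 0.5% DMSO vehicle. Gain or loss versus DMSO was fit.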

Read-out in test [18]: ABC Transporter (ABCC2), ABCC2 (gene 1244)
Kind of test: LTEA_HepaRG_ABCC2: Life Technologies and Expression Analysis (LTEA) Assay for ABC Transporter (ABCC2) using HepaRG (AID 2283464). In short, it runs like this: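 HepaRG, 48 h post-plating; serum-free induction medium; cpd 8-pt, 100 uM top, half-log, 0.5% DMSO, duplicate, 48 h. Readout: ABCC2 mRNA by qRT-PCR, norm. ACTB/GAPDH/POLR2A. Bidirectional fit vs DMSO baseline.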

Chain of Fatty acid synthase (Homo sapiens) (P49327 whole entry, looked up): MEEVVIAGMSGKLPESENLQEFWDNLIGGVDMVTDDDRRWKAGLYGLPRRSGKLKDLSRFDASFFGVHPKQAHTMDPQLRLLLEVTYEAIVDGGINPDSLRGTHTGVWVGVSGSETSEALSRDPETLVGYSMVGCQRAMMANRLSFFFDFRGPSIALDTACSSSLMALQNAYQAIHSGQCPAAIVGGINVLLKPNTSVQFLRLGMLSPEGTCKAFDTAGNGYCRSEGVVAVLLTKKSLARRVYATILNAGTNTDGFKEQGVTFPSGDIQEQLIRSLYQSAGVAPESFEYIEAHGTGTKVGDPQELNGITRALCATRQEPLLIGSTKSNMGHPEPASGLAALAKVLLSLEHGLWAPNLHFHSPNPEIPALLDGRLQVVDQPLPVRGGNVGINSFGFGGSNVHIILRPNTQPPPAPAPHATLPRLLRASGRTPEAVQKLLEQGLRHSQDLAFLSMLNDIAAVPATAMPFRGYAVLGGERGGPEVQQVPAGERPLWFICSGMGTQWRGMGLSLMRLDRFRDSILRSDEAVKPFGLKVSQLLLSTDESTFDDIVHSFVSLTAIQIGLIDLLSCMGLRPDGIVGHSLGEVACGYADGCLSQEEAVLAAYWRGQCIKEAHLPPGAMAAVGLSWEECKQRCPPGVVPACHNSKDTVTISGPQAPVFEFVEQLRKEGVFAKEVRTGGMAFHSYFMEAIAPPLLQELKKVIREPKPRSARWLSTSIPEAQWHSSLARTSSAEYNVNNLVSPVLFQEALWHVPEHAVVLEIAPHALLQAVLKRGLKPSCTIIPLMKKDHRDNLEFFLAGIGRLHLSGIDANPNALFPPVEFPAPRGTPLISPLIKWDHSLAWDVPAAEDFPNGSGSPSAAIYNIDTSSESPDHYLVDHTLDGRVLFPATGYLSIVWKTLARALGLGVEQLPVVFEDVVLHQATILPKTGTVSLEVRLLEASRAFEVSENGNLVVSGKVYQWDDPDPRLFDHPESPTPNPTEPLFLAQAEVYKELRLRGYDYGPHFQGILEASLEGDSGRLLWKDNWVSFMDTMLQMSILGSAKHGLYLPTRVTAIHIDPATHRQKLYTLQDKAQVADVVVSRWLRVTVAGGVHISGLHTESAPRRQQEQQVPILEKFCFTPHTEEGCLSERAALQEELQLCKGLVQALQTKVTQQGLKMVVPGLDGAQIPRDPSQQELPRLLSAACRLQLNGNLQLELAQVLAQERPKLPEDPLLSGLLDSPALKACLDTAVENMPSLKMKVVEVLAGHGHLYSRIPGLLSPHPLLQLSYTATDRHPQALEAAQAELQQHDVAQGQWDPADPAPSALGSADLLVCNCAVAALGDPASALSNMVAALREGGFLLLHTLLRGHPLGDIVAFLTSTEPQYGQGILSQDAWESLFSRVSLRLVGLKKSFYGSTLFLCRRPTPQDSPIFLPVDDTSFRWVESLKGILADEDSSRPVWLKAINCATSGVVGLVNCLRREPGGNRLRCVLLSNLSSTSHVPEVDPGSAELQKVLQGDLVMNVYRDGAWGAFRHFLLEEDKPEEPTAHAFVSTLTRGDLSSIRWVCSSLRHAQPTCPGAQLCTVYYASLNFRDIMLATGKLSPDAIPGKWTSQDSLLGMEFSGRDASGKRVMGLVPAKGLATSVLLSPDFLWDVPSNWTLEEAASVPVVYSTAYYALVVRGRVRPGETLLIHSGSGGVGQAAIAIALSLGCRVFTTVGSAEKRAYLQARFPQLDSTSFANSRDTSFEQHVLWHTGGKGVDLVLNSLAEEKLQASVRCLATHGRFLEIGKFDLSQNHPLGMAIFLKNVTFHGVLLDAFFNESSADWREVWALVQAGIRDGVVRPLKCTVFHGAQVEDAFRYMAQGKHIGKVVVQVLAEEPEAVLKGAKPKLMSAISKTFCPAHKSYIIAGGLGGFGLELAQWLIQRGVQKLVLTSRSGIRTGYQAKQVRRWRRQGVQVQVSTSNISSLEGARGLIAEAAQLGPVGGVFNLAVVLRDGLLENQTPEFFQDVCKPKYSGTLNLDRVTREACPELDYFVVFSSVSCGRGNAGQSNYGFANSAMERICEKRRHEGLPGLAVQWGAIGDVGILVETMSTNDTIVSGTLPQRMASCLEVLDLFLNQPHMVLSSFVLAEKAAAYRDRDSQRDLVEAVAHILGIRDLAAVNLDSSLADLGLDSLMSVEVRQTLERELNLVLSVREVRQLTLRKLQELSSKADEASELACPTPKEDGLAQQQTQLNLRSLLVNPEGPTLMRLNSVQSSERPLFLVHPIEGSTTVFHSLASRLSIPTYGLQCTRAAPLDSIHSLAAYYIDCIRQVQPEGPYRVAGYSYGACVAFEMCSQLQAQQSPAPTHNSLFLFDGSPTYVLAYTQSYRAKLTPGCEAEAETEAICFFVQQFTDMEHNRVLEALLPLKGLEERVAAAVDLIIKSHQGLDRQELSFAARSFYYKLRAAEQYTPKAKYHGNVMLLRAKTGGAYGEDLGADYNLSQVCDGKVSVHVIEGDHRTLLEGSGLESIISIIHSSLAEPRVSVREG
Chain of Broad substrate specificity ATP-binding cassette transporter ABCG2 (Homo sapiens) (Q9UNQ0 whole entry, looked up): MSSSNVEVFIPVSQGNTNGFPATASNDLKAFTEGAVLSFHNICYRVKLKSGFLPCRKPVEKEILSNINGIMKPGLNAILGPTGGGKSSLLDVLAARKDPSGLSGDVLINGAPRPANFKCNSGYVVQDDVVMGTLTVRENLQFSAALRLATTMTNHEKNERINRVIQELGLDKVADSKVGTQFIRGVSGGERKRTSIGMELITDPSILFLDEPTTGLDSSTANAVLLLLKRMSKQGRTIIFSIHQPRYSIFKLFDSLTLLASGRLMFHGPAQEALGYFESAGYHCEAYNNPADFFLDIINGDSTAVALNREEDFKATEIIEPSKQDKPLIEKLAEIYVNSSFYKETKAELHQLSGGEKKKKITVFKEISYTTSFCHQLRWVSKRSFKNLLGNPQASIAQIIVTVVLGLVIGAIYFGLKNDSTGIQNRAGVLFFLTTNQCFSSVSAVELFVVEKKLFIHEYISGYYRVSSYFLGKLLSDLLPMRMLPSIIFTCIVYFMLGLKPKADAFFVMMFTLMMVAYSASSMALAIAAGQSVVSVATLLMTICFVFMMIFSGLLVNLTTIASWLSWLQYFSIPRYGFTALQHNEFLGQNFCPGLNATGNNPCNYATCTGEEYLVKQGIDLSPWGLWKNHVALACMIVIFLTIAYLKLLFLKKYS

For `CCCCC(CC)COC(=O)c1ccc(C(=O)OCC(CC)CCCC)cc1` (centres undefined), the call in test [1], in test [2], in [3], in test [4], in test [5] and in test [6] was inactive. In addition, the outcome in [7], in test [8], in test [9], in test [10], in [11] and in test [12] was inactive. In addition, the call in [13], in test [14], in test [15], in [16] and in test [17] was inactive.

Take `COC(=O)c1ccccc1O`: the compound was classed as inactive in test [1], in test [2], in test [4], in test [5], in [6] and in [7]. Moreover, the compound was called inactive in test [8], in test [9], in [10], in test [11], in [12] and in test [13]. For the same compound, the outcome in [14], in test [15], in test [16], in test [18] and in test [17] was inactive.

One may read the AC50 as the concentration giving half of the maximal activity seen. For the compound `CCOC(=O)CC(CC(=O)OCC)(OC(C)=O)C(=O)OCC`, the call in [1], in [2], in [3], in test [4], in test [5] and in [6] was inactive. Moreover, the call in test [7], in test [9], in [10], in test [11], in [12] and in test [13] was inactive. The call in test [14], in [15], in test [16], in [18] and in test [17] was inactive. Also, the AC50 in test [8] is 70.5 µM (active).

With `C1=CCCC=CCCC=CCC1`, the call in [1], in test [2], in [3], in test [4], in [5] and in [6] was inactive. The result in [7], in test [8], in test [10], in test [11], in [12] and in test [13] was inactive. Further, the compound was classed as inactive in test [14], in [15], in [16] and in [17].

With `CC[C@H]1OC(=O)[C@H](C)[C@@H](O[C@H]2C[C@@](C)(OC)[C@@H](O)[C@H](C)O2)[C@H](C)[C@@H](O[C@@H]2O[C@H](C)C[C@H](N(C)C)[C@H]2O)[C@](C)(O)C[C@@H](C)C(=O)[C@H](C)[C@@H](O)[C@]1(C)O`, the outcome in test [1], in test [2], in test [3], in test [4], in test [5] and in test [6] was inactive. Moreover, the compound was called inactive in [7], in test [9], in test [10], in test [11], in test [12] and in test [13]. Also, the call in test [14], in test [15], in test [16], in [18] and in test [17] was inactive. For the same compound, in test [8], the AC50 was 53.9 µM (active).

In the case of `CCOC(=O)COc1ccc2c(c1)CC(NCC(O)c1cccc(Cl)c1)CC2` (centres undefined), the outcome in [1], in test [2], in test [3], in [4], in [5] and in test [6] was inactive. Moreover, the result in test [7], in [8], in test [9], in [10], in test [11] and in test [12] was inactive. In addition, the compound was called inactive in test [13], in test [14], in test [15], in [16], in test [18] and in [17].
